SENP8 block-1 = SENP8 protease inhibition; 330,000 tested, 1.2% active; inhibition, % at 10 µM; purified SENP8, Z-RLRGG-aminoluciferin cleavage, luminescence; Q96LD8; in the data active = inhibition above about 50%
SENP7 inh = SENP7 protease inhibition | Q9BQF6 | recombinant SENP7, Z-RLRGG-aminoluciferin luminescence, 40 min | inhibition, % at 5 µM | 330,000 tested, 1.5% active | AID 434973;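 active = inhibition above about 50% at the single test dose, limit read from the data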
SENP6 inh = SENP6 protease inhibition. inhibition, % at 10 µM. Recombinant SENP6 catalytic domain, aminoluciferin luminescence. Q9GZR1. AID 2599. 330,000 tested, 1.8% active;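 active = inhibition above about 50% at the single tested dose, limit read from the data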
SENP8 block-2 = SENP8 (human) protease inhibition | AID 602440 | recombinant SENP8, Nedd8 substrate fluorescence | inhibition, % at 20 µM | 360,000 tested, 0.64% active; in the data active = inhibition mostly above about 40%, no sharp cut-off; inactive = mostly below about 27%
HSP90 inh = inhibitors of HSP90 luciferase refolding in rabbit reticulocyte lysate; luciferase refolding luminescence, 3 h; inhibition, % at 5.6 µM; 290,000 tested, 0.91% active; AID 1789;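 active = inhibition above the screen-wide mean plus 3 SD, computed separately per campaign, cut at about 16% in these data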;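 note: inhibitors lower the luminescence because luciferase stays unfolded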
HSP90 inh confirm = confirmation of HSP90 inhibitors; shares compounds with HSP90 inh; rabbit reticulocyte lysate, luciferase refolding luminescence, 3 h; inhibition, % at 5.9 µM; 2,300 tested, 64% active; in the data active = inhibition above about 18%
luciferase ctr = firefly luciferase inhibition, HSP90 counter-screen; shares compounds with HSP90 inh; purified native firefly luciferase, luminescence; inhibition, % at 5.9 µM; 2,300 tested, 48% active; AID 1847;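 active = inhibition above the mean inhibition of all tested sample wells plus 3 SD, cut at about 10% in these data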
Target sequence (P08659 whole entry, looked up): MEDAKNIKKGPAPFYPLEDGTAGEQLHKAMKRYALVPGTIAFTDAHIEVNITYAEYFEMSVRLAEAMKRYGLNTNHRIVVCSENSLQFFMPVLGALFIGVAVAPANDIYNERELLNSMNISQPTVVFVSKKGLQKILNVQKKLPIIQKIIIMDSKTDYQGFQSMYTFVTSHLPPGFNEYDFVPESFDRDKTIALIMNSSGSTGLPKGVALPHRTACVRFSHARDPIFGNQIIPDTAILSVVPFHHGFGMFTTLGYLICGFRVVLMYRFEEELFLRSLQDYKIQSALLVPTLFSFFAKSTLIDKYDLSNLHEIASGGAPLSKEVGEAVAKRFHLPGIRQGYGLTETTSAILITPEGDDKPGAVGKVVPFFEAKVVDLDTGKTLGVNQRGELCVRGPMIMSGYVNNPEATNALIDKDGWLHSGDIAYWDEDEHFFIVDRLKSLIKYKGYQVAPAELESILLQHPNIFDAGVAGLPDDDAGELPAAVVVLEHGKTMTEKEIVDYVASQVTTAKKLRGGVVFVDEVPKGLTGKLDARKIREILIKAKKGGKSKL
SENP8 confirm = confirmation of human SENP8 protease inhibitors; shares compounds with SENP7 inh; Recombinant SENP8, Z-RLRGG-aminoluciferin luminescence, 60 min; inhibition, % at 12.5 µM; 6,200 tested, 40% active; AID 488912;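 active = mean inhibition across replicates above about 50%, limit read from the data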
SENP6 confirm = human SENP6 inhibition, confirmed; shares compounds with SENP7 inh; recombinant SENP6, Z-RLRGG-aminoluciferin luminescence; inhibition, % at 12.5 µM; 6,200 tested, 58% active
SENP7 conf = human SENP7 inhibition, confirmed. inhibition, % at 12.5 µM. AID 488917. 6,200 tested, 69% active. recombinant SENP7, Z-RLRGG-aminoluciferin luminescence, 40 min. shares compounds with SENP7 inh
Casp3 select = inhibits human caspase-3 in SENP selectivity test. shares compounds with SENP7 inh. purified caspase-3, Z-DEVD-aminoluciferin luminescence, 60 min. inhibition, % at 12.5 µM. 6,200 tested, 60% active;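 active = mean inhibition above about 50%, limit read from the data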
Target sequence (P42574 28-227 limits assumed): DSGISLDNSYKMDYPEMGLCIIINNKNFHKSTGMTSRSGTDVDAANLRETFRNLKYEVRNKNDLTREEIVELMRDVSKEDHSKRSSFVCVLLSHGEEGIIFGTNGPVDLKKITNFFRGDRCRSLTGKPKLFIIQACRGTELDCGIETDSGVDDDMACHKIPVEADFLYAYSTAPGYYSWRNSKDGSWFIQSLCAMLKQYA
Luc interf = interferes with luciferase luminescence in SENP counter-screen. shares compounds with SENP7 inh. Pre-incubated SENP8/Z-RLRGG-aminoluciferin, luciferase luminescence interference. inhibition, % at 12.5 µM. 6,200 tested, 39% active;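 active = mean inhibition above about 50% when retested at one dose, limit read from the data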
Numbers stand for hits; . = inactive; / = not tested or not shown. An excerpt weighted towards active compounds, which were near 2.8% of everything screened.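 Rule for the calls, unless noted: active = mean inhibition above about 50% in the one-dose retest (limit read from the data); inactive = the rest.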

SMILES | SENP8 block-1 | SENP7 inh | SENP6 inh | SENP8 block-2 | HSP90 inh | HSP90 inh confirm | luciferase ctr | SENP8 confirm | SENP6 confirm | SENP7 conf | Casp3 select | Luc interf
C#CCOC(=O)C[N+](C)(C)CC=C | . | . | . | . | . | / | / | / | / | / | / | /
CCNC(=S)NNC(=O)c1cc(-c2ccc(OCC)cc2)nc2ccccc12 | 93.8 | 94.6 | 93.5 | . | 50.0 | 73.6 | 25.3 | 97.5 | 98.2 | 102.0 | 97.7 | .
COC(=O)c1c(N)sc(C(=O)NCCc2ccccc2)c1C | 75 | 89 | 88 | . | 87 | 87 | 82 | 85 | 82 | 95 | 89 | 85
N/C(=N\OC(=O)/C=C/c1ccccc1Cl)c1ccccn1 | 85.7 | 88.9 | 94.8 | . | 28.4 | 55.2 | 56.9 | 90.7 | 90.1 | 100.1 | 85.3 | 87.5
CCOC(=O)N1N=C(c2ccccc2)CC1(O)C(F)(F)F (stereo unspecified) | . | . | . | . | . | / | / | / | / | / | / | /
CC(=O)/C(N=Nc1ccc2c(c1)OCCO2)=C(\C)O | 75 | 82 | 79 | . | 25 | 45 | 56 | 81 | 80 | 96 | 92 | 60
Cc1cccc(NC(=O)c2cnc3sccn3c2=O)c1 | . | . | . | . | . | / | / | / | / | / | / | /
O=C(NC(=S)Nc1ccccc1Br)C1CCCC1 | . | . | . | . | . | / | / | / | / | / | / | /
Oc1ccc(Cl)cc1-c1cc(-c2ccccc2Cl)[nH]n1 | . | . | . | . | . | / | / | / | / | / | / | /
Cc1cnc(NC(=O)COc2ccc3c(c2)CCC3)s1 | . | . | 52.3 | . | 17.6 | 31.6 | 23.3 | . | . | . | . | .
N/C(=N\OC(=O)c1ccccc1)c1ccccn1 | 92.1 | 98.5 | 96.3 | . | 58.4 | 37.7 | 87.0 | 97.1 | 97.9 | 102.0 | 97.7 | 95.4
Cc1cccc(C(=O)O/N=C(\N)c2ccccn2)c1 | 90.7 | 97.9 | 96.8 | . | 61.3 | 60.6 | 82.6 | 94.2 | 95.0 | 100.4 | 95.9 | 93.4
O=C1C2C3c4ccccc4C(c4ccccc43)[C@@H]2C(=O)N1c1cccnc1 (stereo partly specified) | . | . | . | . | . | / | / | / | / | / | / | /
COc1ccc2oc(C(=O)N3CCc4ccccc43)c(C)c2c1 | 95.7 | 99.9 | 95.8 | . | 22.7 | 59.1 | 46.5 | 71.7 | 88.2 | 95.7 | 84.9 | .
O=C(c1cc(-c2ccc(Cl)cc2Cl)on1)N1CCCCCC1 | 55 | 54 | 73 | . | 19 | 34 | 18 | 62 | 60 | 82 | . | .
O=C(NCCc1ccccc1)c1ccc2c(c1)OCCCO2 | 78 | 83 | 85 | . | 95 | 95 | 90 | 86 | 86 | 98 | 93 | 85
COc1cccc(/C=N/Nc2nccnc2Cl)c1O | 96.3 | 100.4 | 97.1 | . | 55.5 | 72.3 | 58.8 | 98.3 | 99.3 | 102.3 | 98.0 | 87.8
COc1ccc2[nH]c3c(c2c1)CCN1C(=O)C(CC(=O)NCCCn2ccnc2)C[C@H](C(=O)N2CCOCC2)[C@@]31CCC1CCCC1 (stereo partly specified) | / | . | / | . | / | / | / | / | / | / | / | /
N/C(=N\OC(=O)c1ccc(Br)o1)c1ccccn1 | 63.7 | 88.2 | 50.5 | . | 23.2 | . | 43.7 | 85.7 | 84.8 | 96.7 | 94.5 | 57.3
CC(=O)c1ccc(Nc2ccc([N+](=O)[O-])c3nonc23)cc1 | . | . | . | . | . | / | / | / | / | / | / | /
NS(=O)(=O)c1ccc(CCNC(=O)C2CCCCN2S(=O)(=O)c2ccccc2)cc1 (stereo unspecified) | . | . | . | . | . | / | / | / | / | / | / | /
Cc1ccc(S(=O)(=O)N[C@H](C(=O)N2CCC(C(=O)NCC(=O)O)CC2)C(C)C)cc1 | . | . | . | . | . | / | / | / | / | / | / | /
O=C(CSC(=S)N1CCCCC1)c1ccccc1 | 62.8 | 73.9 | 73.9 | . | 54.5 | 72.9 | 64.2 | . | 62.9 | 90.1 | 73.4 | 66.7
CCCOc1ccc2cc(-c3ccccn3)c(=O)oc2c1 | 96.2 | 100.8 | 97.7 | . | 36.0 | 85.0 | 79.6 | 80.6 | 85.3 | 100.8 | 88.4 | .
COc1ccc(C(=O)/C=C/c2ccccc2F)c(OC(=O)c2ccc([N+](=O)[O-])cc2)c1 | . | . | 60.4 | . | 18.2 | 36.6 | . | . | . | . | . | .
SMILES | SENP8 block-1 | SENP7 inh | SENP6 inh | SENP8 block-2 | HSP90 inh | HSP90 inh confirm | luciferase ctr | SENP8 confirm | SENP6 confirm | SENP7 conf | Casp3 select | Luc interf
COc1cccc(C(=O)O/N=C(\N)c2ccccn2)c1OC | 59 | 73 | 76 | . | 53 | 64 | 72 | 69 | 68 | 92 | 92 | 79
CC1CCCCC1NC(=O)COC(=O)COc1ccccc1Cl (stereo unspecified) | . | . | . | . | . | / | / | / | / | / | / | /
CCN(CC)c1ccc(C=Nc2ccc(C)cc2)c(O)c1 | . | . | . | . | . | / | / | / | / | / | / | /
C=CCNC(=S)NNC(=O)C(CCCC)CC(C)O (stereo unspecified) | . | . | . | . | . | / | / | / | / | / | / | /
COc1cccc(-c2nc3ccccc3s2)c1O | 53.8 | 86.4 | 76.9 | . | 17.2 | 38.4 | 32.0 | . | 57.9 | 96.5 | 74.2 | .
COCCN(C(=O)c1ccc(NC2CC2)c([N+](=O)[O-])c1)c1c(N)n(CC(C)C)c(=O)[nH]c1=O | . | . | . | . | / | / | / | / | / | / | / | /
CCN1CCN(CCNC(=O)Cn2c(=O)c3cccn3c3ccc(F)cc32)CC1 | . | . | . | . | . | / | / | / | / | / | / | /
CCN(CC)c1ccc(/C=N/NC(=O)c2ccoc2C)cc1 | 95.0 | 100.6 | 97.2 | . | 31.5 | 58.9 | 54.0 | 97.4 | 99.6 | 103.1 | 98.2 | 82.7
O=C(Nc1nnc(-c2ccccn2)o1)c1cccc(Cl)c1 | . | . | . | . | . | / | / | / | / | / | / | /
CN(C)c1ncccc1-c1nc2ccccc2s1 | . | . | . | . | . | / | / | / | / | / | / | /
COc1ccc(-n2cc(C(=O)c3ccccc3O)cn2)cc1 | 94.0 | 99.7 | 95.2 | . | 34.2 | 52.3 | 39.9 | 96.1 | 98.5 | 102.3 | 96.0 | 94.9
COc1cccc(N=Nc2ccc3ccccc3c2O)c1 | 95.7 | 99.7 | 88.7 | . | 27.7 | 57.7 | 57.5 | . | . | . | 92.2 | .
COc1cccc(NC(=O)N2CCc3ccccc3C2)c1 | . | 53.4 | 53.4 | . | 21.0 | . | . | . | . | 79.7 | 69.7 | 56.4
COc1ccc(-c2nsc3c(N4CCCC4)ncnc23)cc1 | . | 74 | 52 | . | 29 | 60 | 42 | . | . | 51 | 58 | .
COC(=O)c1ccc(C(=O)OC)c(NC(=O)COC(=O)CC2CC3CCC2C3)c1 (stereo unspecified) | . | . | . | . | . | / | / | / | / | / | / | /
CCOc1ccccc1Nc1nc(-c2sc(NC(=O)c3cccc(Cl)c3)nc2C)cs1 | 68 | 77 | 84 | . | 73 | 33 | . | . | . | . | . | .
